# Assay results from the supplement of paper PMC10849652.
# The full data set covers some 8,800 targets. This sample favours those with a hit. About 0.5% of all pairs of compound and target were hits.
# What was measured:
# Assay in all cases: log2 fold change, soluble protein after heating vs DMSO (PISA); higher = thermal stabilisation; K562 lysate, 10 uM; active = over 0.2 and 3.5 SD of the protein, either way, in both replicates (recomputed)
# [1] = compound: NCC(=O)Nc1ccc(-n2nc(C(F)(F)F)cc2-c2ccc3c(ccc4ccccc43)c2)cc1
# Method in brief: (§1)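 The values are log-two fold changes in thermal stability compared with solvent controls and come from duplicates. They were obtained by TMTpro 16plex LC-MS/MS, with channel sums equalised, on the supernatant after 21,000xg for 90 min. That supernatant came from crude K562 extract at 1 mg/mL protein treated with 10 μM compound for 30 min, heated for 3 min across 48°C-58°C, pooled and brought to 0.5% NP-40 at 4°C.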
# vorinostat = compound: O=C(CCCCCCC(=O)Nc1ccccc1)NO [vorinostat]
# Method in brief: as §1
# silmitasertib = compound: O=C(O)c1ccc2c(c1)nc(Nc1cccc(Cl)c1)c1ccncc12 [silmitasertib]
# Method in brief: as §1
# [2] = compound: O=C1NC(=O)C(c2cnc3ccccn23)=C1c1cn2c3c(cc(F)cc13)CN(C(=O)N1CCCCC1)CC2
# Method in brief: as §1
# entospletinib = compound: c1cn2cc(-c3ccc4cn[nH]c4c3)nc(Nc3ccc(N4CCOCC4)cc3)c2n1 [entospletinib]
# Method in brief: as §1
# UniProt O15014, sequence (O15014 whole entry, looked up): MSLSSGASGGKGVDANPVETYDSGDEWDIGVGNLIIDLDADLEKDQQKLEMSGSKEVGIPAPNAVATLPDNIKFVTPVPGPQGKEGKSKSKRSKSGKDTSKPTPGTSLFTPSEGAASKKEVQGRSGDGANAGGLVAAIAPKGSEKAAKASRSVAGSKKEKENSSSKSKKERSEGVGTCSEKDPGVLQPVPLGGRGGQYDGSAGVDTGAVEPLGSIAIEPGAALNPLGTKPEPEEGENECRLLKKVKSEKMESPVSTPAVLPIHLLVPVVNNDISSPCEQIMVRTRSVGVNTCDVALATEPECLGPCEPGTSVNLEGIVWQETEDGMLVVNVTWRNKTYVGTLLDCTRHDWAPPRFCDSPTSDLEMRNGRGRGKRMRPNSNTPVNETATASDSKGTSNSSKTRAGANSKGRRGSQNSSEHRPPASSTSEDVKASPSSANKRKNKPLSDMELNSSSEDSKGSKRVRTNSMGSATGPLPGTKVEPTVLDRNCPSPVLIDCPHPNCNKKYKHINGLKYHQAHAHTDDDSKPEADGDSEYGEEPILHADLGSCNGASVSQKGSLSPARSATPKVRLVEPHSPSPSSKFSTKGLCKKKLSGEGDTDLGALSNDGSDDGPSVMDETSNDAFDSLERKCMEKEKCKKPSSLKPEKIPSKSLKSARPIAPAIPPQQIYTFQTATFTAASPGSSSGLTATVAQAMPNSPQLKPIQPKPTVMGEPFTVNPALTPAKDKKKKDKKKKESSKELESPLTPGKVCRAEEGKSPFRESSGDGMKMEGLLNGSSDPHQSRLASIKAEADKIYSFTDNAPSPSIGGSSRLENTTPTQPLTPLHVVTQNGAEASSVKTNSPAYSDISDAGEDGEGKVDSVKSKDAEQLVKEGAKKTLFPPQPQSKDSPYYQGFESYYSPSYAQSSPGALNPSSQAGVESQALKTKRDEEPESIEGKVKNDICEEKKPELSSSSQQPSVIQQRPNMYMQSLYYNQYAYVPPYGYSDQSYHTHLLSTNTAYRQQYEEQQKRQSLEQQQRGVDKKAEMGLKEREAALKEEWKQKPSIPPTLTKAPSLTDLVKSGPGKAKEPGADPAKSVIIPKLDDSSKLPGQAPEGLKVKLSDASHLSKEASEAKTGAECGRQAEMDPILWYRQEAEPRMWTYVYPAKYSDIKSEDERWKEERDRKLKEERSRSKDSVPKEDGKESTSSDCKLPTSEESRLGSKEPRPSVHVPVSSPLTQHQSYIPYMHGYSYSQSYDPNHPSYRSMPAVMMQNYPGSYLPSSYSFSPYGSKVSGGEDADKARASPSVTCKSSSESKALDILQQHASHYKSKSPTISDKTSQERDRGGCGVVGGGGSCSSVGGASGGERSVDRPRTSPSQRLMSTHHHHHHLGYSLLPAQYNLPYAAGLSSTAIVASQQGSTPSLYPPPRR
# UniProt O43149, sequence (O43149 whole entry, looked up): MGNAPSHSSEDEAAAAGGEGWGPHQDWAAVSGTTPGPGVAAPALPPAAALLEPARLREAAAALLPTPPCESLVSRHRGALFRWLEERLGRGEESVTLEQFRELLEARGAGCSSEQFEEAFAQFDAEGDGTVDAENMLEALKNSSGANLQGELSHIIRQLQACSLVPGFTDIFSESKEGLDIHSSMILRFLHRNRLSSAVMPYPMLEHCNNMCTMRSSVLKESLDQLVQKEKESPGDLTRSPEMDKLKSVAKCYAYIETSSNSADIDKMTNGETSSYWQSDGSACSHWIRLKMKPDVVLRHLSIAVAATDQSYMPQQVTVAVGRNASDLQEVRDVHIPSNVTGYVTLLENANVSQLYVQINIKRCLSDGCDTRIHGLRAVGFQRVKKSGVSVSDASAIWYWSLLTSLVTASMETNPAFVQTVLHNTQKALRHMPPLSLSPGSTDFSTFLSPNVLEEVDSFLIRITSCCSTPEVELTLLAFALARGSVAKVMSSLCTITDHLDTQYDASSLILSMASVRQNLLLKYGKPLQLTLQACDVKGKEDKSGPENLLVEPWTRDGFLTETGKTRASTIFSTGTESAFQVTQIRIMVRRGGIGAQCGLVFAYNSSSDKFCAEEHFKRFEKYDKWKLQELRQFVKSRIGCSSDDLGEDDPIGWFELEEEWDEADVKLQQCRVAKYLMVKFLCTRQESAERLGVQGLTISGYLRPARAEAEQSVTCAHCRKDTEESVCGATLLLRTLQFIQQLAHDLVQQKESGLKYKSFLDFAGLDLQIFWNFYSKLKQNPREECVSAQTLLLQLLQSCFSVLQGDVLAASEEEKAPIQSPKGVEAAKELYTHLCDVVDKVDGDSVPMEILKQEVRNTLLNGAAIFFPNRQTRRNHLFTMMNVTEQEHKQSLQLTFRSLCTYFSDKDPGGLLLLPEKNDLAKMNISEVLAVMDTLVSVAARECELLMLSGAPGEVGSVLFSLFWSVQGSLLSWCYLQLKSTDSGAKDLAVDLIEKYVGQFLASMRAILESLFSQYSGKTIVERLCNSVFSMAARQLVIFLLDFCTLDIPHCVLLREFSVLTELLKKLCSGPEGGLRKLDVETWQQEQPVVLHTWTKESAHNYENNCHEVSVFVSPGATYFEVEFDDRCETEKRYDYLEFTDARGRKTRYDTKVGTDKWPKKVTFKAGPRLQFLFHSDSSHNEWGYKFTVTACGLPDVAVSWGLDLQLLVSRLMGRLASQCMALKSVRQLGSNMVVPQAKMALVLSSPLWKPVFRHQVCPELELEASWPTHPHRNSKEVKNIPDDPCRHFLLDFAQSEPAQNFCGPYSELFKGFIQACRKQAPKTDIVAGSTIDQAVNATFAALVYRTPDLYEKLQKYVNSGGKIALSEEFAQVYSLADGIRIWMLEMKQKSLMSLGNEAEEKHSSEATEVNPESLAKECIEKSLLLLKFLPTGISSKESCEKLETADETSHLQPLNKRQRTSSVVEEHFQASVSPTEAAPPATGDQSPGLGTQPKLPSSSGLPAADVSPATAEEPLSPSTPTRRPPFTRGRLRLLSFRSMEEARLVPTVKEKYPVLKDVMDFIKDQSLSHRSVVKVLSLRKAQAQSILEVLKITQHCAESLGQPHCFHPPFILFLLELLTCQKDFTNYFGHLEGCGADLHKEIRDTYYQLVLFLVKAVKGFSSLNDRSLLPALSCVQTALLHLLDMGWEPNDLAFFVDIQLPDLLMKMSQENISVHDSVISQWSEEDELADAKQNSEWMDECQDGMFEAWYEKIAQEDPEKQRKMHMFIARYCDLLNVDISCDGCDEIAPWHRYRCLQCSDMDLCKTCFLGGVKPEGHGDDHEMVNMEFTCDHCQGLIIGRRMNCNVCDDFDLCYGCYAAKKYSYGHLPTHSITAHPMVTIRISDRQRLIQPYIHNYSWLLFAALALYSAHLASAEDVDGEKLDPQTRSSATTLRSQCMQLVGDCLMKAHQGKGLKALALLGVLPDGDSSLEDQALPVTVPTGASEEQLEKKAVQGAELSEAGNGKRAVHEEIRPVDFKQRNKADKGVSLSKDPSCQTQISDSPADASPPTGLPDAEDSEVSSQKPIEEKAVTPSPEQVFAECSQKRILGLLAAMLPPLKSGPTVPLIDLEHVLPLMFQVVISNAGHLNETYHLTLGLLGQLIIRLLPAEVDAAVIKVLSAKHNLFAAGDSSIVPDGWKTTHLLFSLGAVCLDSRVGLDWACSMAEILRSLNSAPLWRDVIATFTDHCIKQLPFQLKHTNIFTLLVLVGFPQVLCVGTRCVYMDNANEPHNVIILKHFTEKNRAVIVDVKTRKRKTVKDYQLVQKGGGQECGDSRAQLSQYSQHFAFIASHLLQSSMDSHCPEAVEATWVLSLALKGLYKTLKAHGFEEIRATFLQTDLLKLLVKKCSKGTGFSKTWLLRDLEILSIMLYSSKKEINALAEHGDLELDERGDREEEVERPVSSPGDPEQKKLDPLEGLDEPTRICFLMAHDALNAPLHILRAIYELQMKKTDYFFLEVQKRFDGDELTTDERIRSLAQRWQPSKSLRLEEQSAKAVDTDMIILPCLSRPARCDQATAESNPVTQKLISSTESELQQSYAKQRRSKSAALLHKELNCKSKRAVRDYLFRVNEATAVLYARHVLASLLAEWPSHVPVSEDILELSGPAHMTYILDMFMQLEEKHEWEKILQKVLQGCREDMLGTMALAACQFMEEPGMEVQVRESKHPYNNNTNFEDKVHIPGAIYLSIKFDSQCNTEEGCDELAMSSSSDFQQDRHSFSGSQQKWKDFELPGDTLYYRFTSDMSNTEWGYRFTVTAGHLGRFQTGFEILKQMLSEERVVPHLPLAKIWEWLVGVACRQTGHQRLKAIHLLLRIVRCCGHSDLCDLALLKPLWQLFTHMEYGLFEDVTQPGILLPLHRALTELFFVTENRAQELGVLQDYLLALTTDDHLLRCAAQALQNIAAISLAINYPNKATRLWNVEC
# UniProt Q96K21, sequence (Q96K21 whole entry, looked up): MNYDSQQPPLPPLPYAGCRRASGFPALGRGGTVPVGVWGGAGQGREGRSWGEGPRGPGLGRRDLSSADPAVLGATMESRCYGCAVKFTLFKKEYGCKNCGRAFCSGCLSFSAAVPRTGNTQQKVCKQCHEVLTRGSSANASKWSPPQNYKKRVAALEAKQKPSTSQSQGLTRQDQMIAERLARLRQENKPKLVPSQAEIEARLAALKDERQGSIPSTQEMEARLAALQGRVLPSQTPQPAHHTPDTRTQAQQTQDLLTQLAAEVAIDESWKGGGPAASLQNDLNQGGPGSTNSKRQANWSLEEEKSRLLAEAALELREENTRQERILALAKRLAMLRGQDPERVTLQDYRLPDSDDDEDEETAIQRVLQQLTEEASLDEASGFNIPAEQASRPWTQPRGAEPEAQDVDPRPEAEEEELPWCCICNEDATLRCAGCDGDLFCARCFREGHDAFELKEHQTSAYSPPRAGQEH
# UniProt Q9UL40, sequence (Q9UL40 whole entry, looked up): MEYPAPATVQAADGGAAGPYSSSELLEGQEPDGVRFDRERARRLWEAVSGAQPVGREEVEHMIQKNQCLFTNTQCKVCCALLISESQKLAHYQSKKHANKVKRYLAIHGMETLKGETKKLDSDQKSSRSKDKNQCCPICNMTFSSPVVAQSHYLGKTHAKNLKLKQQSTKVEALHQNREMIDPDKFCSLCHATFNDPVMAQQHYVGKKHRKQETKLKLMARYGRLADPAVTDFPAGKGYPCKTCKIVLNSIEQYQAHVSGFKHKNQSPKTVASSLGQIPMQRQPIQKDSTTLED
Target,log2 fold change [1],log2 fold change (vorinostat),log2 fold change (silmitasertib),log2 fold change [2],log2 fold change (entospletinib)
VPS33A (UniProt Q96AX1),0.011 (inactive),-0.222 (active),0.025 (inactive),0.007 (inactive),-0.018 (inactive)
ZMYM4 (UniProt Q5VZL5),0.05 (inactive),-0.383 (active),-0.016 (inactive),0.009 (inactive),-0.013 (inactive)
ZNHIT6 (UniProt Q9NWK9),0.001 (inactive),-0.218 (active),-0.041 (inactive),0.002 (inactive),-0.062 (inactive)
ZFYVE19 (UniProt Q96K21),0.026 (inactive),0.105 (inactive),0.002 (inactive),0.01 (inactive),-0.012 (inactive)
WRNIP1 (UniProt Q96S55),-0.011 (inactive),-0.521 (active),0 (inactive),-0.046 (inactive),-0.02 (inactive)
WDHD1 (UniProt O75717),-0.011 (inactive),-0.259 (active),0.02 (inactive),-0.018 (inactive),0.016 (inactive)
WDR20 isoform 7 (UniProt Q8TBZ3),0.01 (inactive),0.009 (inactive),0.087 (inactive),-0.013 (inactive),0.018 (inactive)
ZNF609 (UniProt O15014),0.184 (inactive),-0.309 (active),0.041 (inactive),-0.013 (inactive),-0.026 (inactive)
VPS54 (UniProt Q9P1Q0),0.112 (inactive),-0.055 (inactive),-0.001 (inactive),0.002 (inactive),0.007 (inactive)
YME1L1 (UniProt Q96TA2),-0.001 (inactive),0.04 (inactive),0.007 (inactive),-0.008 (inactive),0.02 (inactive)
VPS72 (UniProt Q15906),0.11 (inactive),-0.401 (active),-0.018 (inactive),-0.029 (inactive),-0.014 (inactive)
ZNF217 (UniProt O75362),0 (inactive),-0.301 (active),0.047 (inactive),-0.054 (inactive),-0.061 (inactive)
USP9X (UniProt Q93008),0.011 (inactive),-0.466 (active),0.028 (inactive),-0.012 (inactive),0 (inactive)
WDR62 isoform 4 (UniProt O43379),0.045 (inactive),-0.423 (active),0.01 (inactive),-0.014 (inactive),-0.016 (inactive)
WDR91 (UniProt A4D1P6),-0.045 (inactive),-0.227 (active),0.042 (inactive),-0.004 (inactive),-0.029 (inactive)
UTP18 (UniProt Q9Y5J1),0.045 (inactive),-0.078 (inactive),-0.014 (inactive),0.029 (inactive),-0.136 (inactive)
ZSWIM8 isoform 4 (UniProt A7E2V4),0.079 (inactive),-0.07 (inactive),0.081 (inactive),0.071 (inactive),-0.018 (inactive)
UNC45A (UniProt Q9H3U1),-0.005 (inactive),-0.588 (active),0.011 (inactive),0.008 (inactive),0.01 (inactive)
ZMYM2 (UniProt Q9UBW7),-0.125 (inactive),-0.609 (active),0.034 (inactive),0.019 (inactive),0.069 (inactive)

Target,log2 fold change [1],log2 fold change (vorinostat),log2 fold change (silmitasertib),log2 fold change [2],log2 fold change (entospletinib)
ZZEF1 (UniProt O43149),0.02 (inactive),-0.263 (active),0.011 (inactive),0.012 (inactive),0.004 (inactive)
VHL (UniProt P40337),0.015 (inactive),-0.289 (inactive),-0.038 (inactive),-0.011 (inactive),-0.001 (inactive)
ZNF451 (UniProt Q9Y4E5),0.064 (inactive),-0.538 (active),-0.003 (inactive),-0.013 (inactive),0.019 (inactive)
VARS (UniProt P26640),0.006 (inactive),-0.275 (active),0.063 (inactive),0.022 (inactive),0.024 (inactive)
YWHAQ (UniProt P27348),-0.047 (inactive),-0.052 (inactive),-0.012 (inactive),0.013 (inactive),0.022 (inactive)
ZBTB33 (UniProt Q86T24),0.061 (inactive),0.103 (inactive),-0.082 (inactive),0.009 (inactive),-0.033 (inactive)
YBEY (UniProt P58557),0.035 (inactive),-0.136 (inactive),0.063 (inactive),–,0.029 (inactive)
ZNF346 (UniProt Q9UL40),–,0.137 (inactive),0.018 (inactive),-0.05 (inactive),0.02 (inactive)
UNKL (UniProt E9PDK2),-0.336 (inactive),–,–,0.003 (inactive),0.108 (inactive)
ZKSCAN8 (UniProt Q15776),0.015 (inactive),0.229 (inactive),-0.005 (inactive),0.055 (inactive),-0.002 (inactive)
ZYG11A (UniProt Q6WRX3),–,0.719 (active),0.17 (inactive),–,–
ZSCAN21 (UniProt Q9Y5A6),–,–,–,–,-0.208 (inactive)
WEE1 (UniProt P30291),0.023 (inactive),-0.52 (active),0.107 (inactive),-0.03 (inactive),-0.007 (inactive)
USE1 (UniProt Q9NZ43),-0.113 (inactive),-0.029 (inactive),0.028 (inactive),0.053 (inactive),-0.036 (inactive)
ZNF652 (UniProt Q9Y2D9),–,–,–,-0.042 (inactive),–
VAMP2 (UniProt P63027),0.071 (inactive),0.016 (inactive),-0.008 (inactive),0.132 (inactive),-0.054 (inactive)
ZNF281 (UniProt Q9Y2X9),–,-0.403 (active),-0.084 (inactive),-0.072 (inactive),–
WDR41 (UniProt Q9HAD4),-0.017 (inactive),-0.284 (active),0.022 (inactive),-0.08 (inactive),0.01 (inactive)
UTRN isoform 2 (UniProt P46939),–,0.173 (inactive),-0.144 (inactive),–,-0.424 (inactive)

Target,log2 fold change [1],log2 fold change (vorinostat),log2 fold change (silmitasertib),log2 fold change [2],log2 fold change (entospletinib)
ZC2HC1A (UniProt Q96GY0),0.104 (inactive),-0.066 (inactive),0.054 (inactive),-0.008 (inactive),-0.005 (inactive)
YDJC (UniProt A8MPS7),0.048 (inactive),-0.443 (active),0.023 (inactive),-0.051 (inactive),0.051 (inactive)
ZSCAN26 (UniProt Q16670),–,–,–,-0.024 (inactive),–
ZMYND8 isoform 19 (UniProt Q9ULU4),0.059 (inactive),-0.224 (active),0.029 (inactive),0.006 (inactive),-0.02 (inactive)
WIPI2 (UniProt Q9Y4P8),-0.036 (inactive),-0.303 (active),0.033 (inactive),-0.005 (inactive),-0.008 (inactive)
UNC13A (UniProt Q9UPW8),–,-0.485 (inactive),0.078 (inactive),–,–
ZC3H11A (UniProt O75152),0.123 (inactive),-0.375 (active),-0.026 (inactive),0.062 (inactive),-0.009 (inactive)
ZDHHC17 (UniProt Q8IUH5),0.065 (inactive),–,–,-0.067 (inactive),0.009 (inactive)
VRK1 (UniProt Q99986),-0.013 (inactive),-0.08 (inactive),0.091 (inactive),0.002 (inactive),0.056 (inactive)
VAC14 (UniProt Q08AM6),-0.02 (inactive),-0.229 (active),0.041 (inactive),0.005 (inactive),-0.008 (inactive)
WAC isoform 5 (UniProt Q9BTA9),–,-0.002 (inactive),0.351 (inactive),–,–
VASN (UniProt Q6EMK4),–,0.233 (inactive),-0.263 (inactive),–,-0.027 (inactive)
XAB2 (UniProt Q9HCS7),-0.012 (inactive),-0.259 (active),0.005 (inactive),-0.023 (inactive),-0.006 (inactive)
YEATS4 (UniProt O95619),0.042 (inactive),0.057 (inactive),-0.029 (inactive),-0.046 (inactive),-0.037 (inactive)
WIPI1 (UniProt Q5MNZ9),–,0.088 (inactive),-0.051 (inactive),0.026 (inactive),-0.001 (inactive)
USP48 isoform 8 (UniProt Q86UV5),0.014 (inactive),-0.474 (active),0.009 (inactive),-0.022 (inactive),0.021 (inactive)
WAS (UniProt P42768),–,-0.07 (inactive),0.025 (inactive),–,-0.055 (inactive)
YES1 (UniProt P07947),0.09 (inactive),-0.067 (inactive),-0.187 (inactive),-0.054 (inactive),0.038 (inactive)
